Measurements as given in PubChem BioAssay (NCATS).
Inconclusive results are not listed. A call without a number means that no potency is given here. The source made the active and inactive calls. Calls follow the shape of the dose curve; as a rule, active = well fitted cell-killing curve with a large enough effect; inconclusive = small, poorly fitted or top-dose-only effect, or effect the other way; inactive = flat fitted curve, though single readings scatter.

These compounds were tested on PA-1 (assay: Primary qHTS to identify gynecologic anti-cancer compounds using libraries of approved drugs and bioactive compounds (AID 1345084; also: nearly all actives have a fitted effect of over 55% in size)). Conditions: Gynecologic cancer cell panel viability, ATPlite luminescence, 48 h; series mostly up to 57.5 µM.
Outline: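 Cell viability after 48 h drug treatment, ATPlite luminescence readout; five doses.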
Potency is read from the fitted curve at half-maximal effect.

Row | SMILES | Potency
1 | COc1cccc(-c2cc(F)ccc2C2Cc3nc(N)nc(C)c3C(=O)N2)n1 (centres undefined) | 0.355 µM (active)
2 | COc1cc2c(cc1OC)CN(C(=O)/C=C/c1c(-c3ccccc3)n(C)c3ncccc13)CC2 | inactive
3 | CN1CCC(c2cn(C)c3ccc(OS(=O)(=O)c4c(F)cccc4F)cc23)CC1 | inactive
4 | C=C1CO[C@@]2(O[C@H]3CC4C5CC=C6C[C@@H](O)C[C@@H](O[C@@H]7OC[C@H](O)[C@H](O[C@@H]8OC[C@@H](O)[C@H](O)[C@H]8O)[C@H]7O[C@@H]7O[C@@H](C)[C@H](OC(C)=O)[C@@H](OC(C)=O)[C@H]7OC(C)=O)[C@]6(C)C5CC[C@]4(C)[C@@H]3[C@@H]2C)[C@@H](O)[C@H]1OC1OC(C)C(O)C(O)C1O (some centres undefined) | 3.55 µM (active)
5 | CCN1C(C)(C)CC(Oc2ccc(C(=O)Nc3ccc(NC(=O)Nc4cc(C(C)(C)C)on4)cc3)nc2)CC1(C)C | inactive
6 | O=C(Nc1nc2cc(C(F)(F)F)cc(NC3CC3)n2n1)c1cccnc1 | 7.08 µM (active)
7 | O=C(CN1C2=NCCN2c2ccccc21)c1ccc(-c2ccccc2)cc1 | inactive
8 | CC(=O)OC(C)(C)/C=C/C(=O)C(C)(O)C1C(O)CC2(C)C3CC=C(C(C)(C)C(=O)O)C(CC(=O)O)C3(C)C(=O)CC12C (centres undefined) | inactive
9 | CC(=O)NC(C)c1cnc(-c2cnc(Oc3ccc(OC(C)C)cc3)s2)s1 (centres undefined) | inactive
10 | CCC(CC)C(c1ccc(Nc2nc3ccccc3s2)cc1)n1cncn1 (centres undefined) | 22.4 µM (active)
11 | COc1cc(C[C@H]2C(=O)OC[C@@H]2Cc2ccc(OC)c(OC)c2)ccc1O | inactive
12 | Nc1nc(Cl)nc2c1ncn2C1OC(CO)C(O)C1F (centres undefined) | 3.55 µM (active)
13 | CNS(=O)(=O)c1ccccc1Nc1nc(Nc2ccc(N3CCN(C)CC3)cc2OC)ncc1Br | 2 µM (active)
14 | COc1cc(/C=C/C(=O)NCCn2c(C(F)(F)F)cc3ccccc32)cc(OC)c1OC | inactive
15 | CN(C)CCn1cc(-c2ccc(F)cc2)c(-n2cccc2)n1 | inactive
16 | N#Cc1ccc(O[C@@H]2c3ccccc3C[C@H]2N2CCC[C@@H](N)C2)c(Cl)c1 | inactive
17 | CCn1c(=O)c(-c2ccc(Cl)cc2Cl)cc2cnc(Nc3ccc(N4CCNCC4)c(F)c3)nc21 | inactive

Row | SMILES | Potency
18 | NC(N)=NC(=O)c1cnn(-c2cccc3ncccc23)c1C1CC1 | inactive
19 | CN1CCN(c2ccc(OC(F)(F)F)c(Nc3ncc4c(n3)-c3c(c(C(N)=O)nn3CCO)CC4)c2)CC1 | 0.282 µM (active)
20 | Cc1cc(-c2cnc(N)c3c(-c4ccc5scnc5c4)csc23)n(C)n1 | inactive
21 | C=C1C(=O)O[C@@H]2C3C(=C(C)[C@@H](O)[C@@H](OC(=O)/C(=C/C)COC(C)=O)[C@@H]12)C(=O)[C@H]1O[C@@]31C (some centres undefined) | 8.91 µM (active)
22 | COc1ccc(C2(N(C)C(=O)c3ccc(NC(=O)c4ccco4)cc3)CCOCC2)cc1 | inactive
23 | CC(=O)C=C=C1C(C)(C)CC(O)CC1(C)O[C@@H]1O[C@H](CO[C@H]2OC[C@](O)(CO)[C@H]2O)[C@@H](O)[C@H](O)[C@H]1O (some centres undefined) | inactive
24 | Cn1cc(-c2ccc3c(c2)CCN3C(=O)Cc2cccc(C(F)(F)F)c2)c2c(N)ncnc21 | inactive
25 | CCOC(=O)C1(CCOc2ccccc2)CCN(Cc2ccc(O)c(Cl)c2)CC1 | inactive
26 | CCn1c(-c2nonc2N)nc2c(C#CC(C)(C)O)ncc(OCC3CCCNC3)c21 (centres undefined) | 28.2 µM (active)
27 | O=c1nc(-c2ccccn2)sc2ccccc12 | inactive
28 | COc1ccccc1S(=O)(=O)Nc1ccc2c(c1)CN(C)C(=O)N2 | inactive
29 | Cn1cc(-c2ccc(S(=O)(=O)n3ccc(/C=C/C(=O)Nc4ccccc4N)c3)cc2)cn1 | 7.08 µM (active)
30 | C=C1C(=O)O[C@@H]2C[C@]3(C)[C@@H](CCC(C)O)[C@@H]3C[C@H]12 (some centres undefined) | inactive
31 | CNC(C)C(=O)NC(C(=O)N1CCCC1C(=O)Nc1snnc1-c1ccccc1)C1CCCCC1 (centres undefined) | inactive
32 | C=C1C(=O)OC2/C=C(\C)CC3C=C(CC/C=C(\C)CCC12)C(=O)O3 (centres undefined) | inactive
33 | Cn1cc(-c2cnn3c(N)c(Br)c(C4CCCNC4)nc23)cn1 (centres undefined) | 14.1 µM (active)
34 | C=C(NC(=O)C(=C)NC(=O)c1csc(C2=NC3c4csc(n4)C4NC(=O)c5csc(n5)C(C(C)(O)C(C)O)NC(=O)C5CSC(=N5)/C(=C/C)NC(=O)C(C(C)O)NC(=O)c5csc(n5)C3(CC2)NC(=O)C(C)NC(=O)C(=C)NC(=O)C(C)NC(=O)C(C(C)CC)NC2C=Cc3c(C(C)O)cc(nc3C2O)C(=O)OC4C)n1)C(N)=O (centres undefined) | 28.2 µM (active)
